Experimental data as given in PubChem BioAssay AID652010 (The Scripps Research Institute Molecular Screening Center, 2013).
Out of some 370,000 compounds screened, about 4,100 (1.1%) were called active.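 The calls were made as follows: active = inhibition above the mean over all tested compounds plus 3 SD (cut at about 3.6% in these data); inactive = the rest.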 What follows is part of a selection rich in actives, with near analogues and random picks from the rest.

assay: relief of DAX-1 repression of SF-1 activity – cell-based, luminescence, SF-1 (NR5A1), full-length DAX-1, primary screen (AID 652010); conditions: HEK293T StAR-luciferase reporter, SF-1/DAX-1 repression relief; at 6.8 µM; stronger effect = higher value;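 also: 0% = DAX-1 cells with DMSO and 100% = cells lacking DAX-1 with DMSO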

SMILES	inhibition
O=C(NCc1ccc(F)cc1)c1cc(C2CCCCN2C(=O)c2ccccn2)on1 (stereo unspecified)	-1.23% (inactive)
CN(C(=O)CSc1nnc(Nc2ccccc2)s1)C1CCS(=O)(=O)C1 (stereo unspecified)	0.34% (inactive)
COc1ccc(CNC(=O)CSc2n[nH]c(N)n2)cc1OC	-0.05% (inactive)
CC(=O)Nc1cccc(-c2csc(Nc3cccc(C)n3)n2)c1	4.69% (active)
Cc1ccccc1Nc1nc(N)nc(CSc2ccccc2)n1	6.39% (active)
COc1ccc(Cn2cc(COC(=O)N(C)Cc3ccccc3)nn2)cc1	-0.67% (inactive)
CCCCN1CCN(C(=O)c2ccc3c(c2)NC(=O)C(C)(C)O3)CC1	0.65% (inactive)
C=CCN=C1NC(c2cccc(C(F)(F)F)c2)C(C(=O)OC)=C(C)N1C (stereo unspecified)	-0.18% (inactive)
C=CC1=CCN(S(=O)(=O)C(C)(C)C)[C@@H]1CCO	-0.3% (inactive)
O=C(Nc1ccc(Br)cc1)OCCN1C(=O)CCC12CCC(c1ccccc1)CC2 (stereo unspecified)	0.27% (inactive)
CC(=NCC1CCCO1)c1c(O)[nH]c(=O)[nH]c1=O (stereo unspecified)	1.34% (inactive)
O=C(Nc1nonc1-c1ccc(Cl)cc1)c1ccco1	-0.6% (inactive)
O=C(CCCCCn1c(=O)[nH]c2ccccc2c1=O)NCCc1c[nH]c2ccccc12	-0.81% (inactive)
COc1ccc(C(CNC(=O)c2cccc(NS(=O)(=O)c3ccc(C)c(F)c3)c2)N2CCCC2)cc1 (stereo unspecified)	2.54% (inactive)
Cc1ccc(-c2nc3ccc(Br)cn3c2Cc2ccccc2C(F)(F)F)cc1	7.12% (active)
Cc1ccc(NC(=O)CC2C(=O)N(Cc3ccccc3)C(=S)N2NC(=O)c2cccc(F)c2)c(C)c1 (stereo unspecified)	-0.22% (inactive)
COc1ccccc1C(=O)NC1CCCCN(C(C)C)C1=O (stereo unspecified)	-0.1% (inactive)
CC1CC(C)CN(CCCNC(=O)c2csc3c2CCCCC3)C1 (stereo unspecified)	0.43% (inactive)
CCOC(=O)C1CSCCS(=O)(=O)N1Cc1ccc(Cl)cc1 (stereo unspecified)	-1.28% (inactive)
Cc1ccc(Cc2c(-c3ccc(C)cc3)nc3c4ccccc4ccn23)cc1	-1.54% (inactive)
Cc1ccnc(NC(=O)CNC(=O)c2ccccc2)c1	6.34% (active)
C=CCn1c(SCC(=O)/C(C#N)=C(\C)N)nc2sc(C)c(C)c2c1=O	-0.39% (inactive)
Cc1cc(NC(=O)COn2nnc3ccccc32)no1	0.82% (inactive)

SMILES	inhibition
CCOC(=O)c1cc2c(nc1NC(=S)Nc1ccccc1)CC(C)(CC)OC2 (stereo unspecified)	-0.51% (inactive)
CC(NCc1ccco1)C(=O)N1CCCCC1 (stereo unspecified)	-0.66% (inactive)
O=c1oc(/C=C/c2ccccc2)nc2ccccc12	5.78% (active)
O=C(NN=Cc1ccccc1)c1ccccc1	3.83% (active)
O=C(Nc1ccccc1)N1CCN(Cc2nc3ccccc3c(=O)[nH]2)CC1	-0.16% (inactive)
C[C@@H]1ON(C)[C@H]2C[C@H]3c4[nH]c5cccc(-c6ccc7c(c6)OCO7)c5c4CCN3C[C@@H]12	0.45% (inactive)
CC(=O)c1ccc(NC(=O)CCc2nnc3ccc(NCc4ccco4)nn23)cc1	4.34% (active)
COc1ccc2c(C(C)c3ccc(N)cc3)cn(C)c2c1 (stereo unspecified)	0.02% (inactive)
C=CCn1c(SCC(=O)NCCCO)nc2sc3c(c2c1=O)CCC3	0.03% (inactive)
CCOc1ccc(-n2c(SCC(=O)Nc3cc(C)c(NC(=O)c4ccccc4)cc3OC)nnc2-c2cccc(Cl)c2)cc1	-2.96% (inactive)
CCc1ccc2oc(-c3ccc(N)cc3)nc2c1	5.85% (active)
Cc1ccc(C(=O)N2CCN(C3CCCCC3)CC2)s1	0.45% (inactive)
COC(=O)c1cc2c(c3c4ccccc4n(S(=O)(=O)c4cccc(C)c4)c13)C(=O)N(Cc1ccccc1)C2	-1.85% (inactive)
CC(CCN1CCC(C(O)(c2ccccc2)c2ccccc2)CC1)Oc1ccc([N+](=O)[O-])cc1Cl (stereo unspecified)	-0.6% (inactive)
COc1ccc(-c2csc(Cc3nc(O)cs3)n2)cc1	4.06% (active)
C/C(=N\NC(=O)c1ccccc1F)c1ccccn1	6.14% (active)
Cc1ccc(NC(=O)Nc2cc(C)nn2-c2ccccc2)cc1	-0.81% (inactive)
Cc1sc2ncnc(N3CCC(C(=O)NNC(=O)c4ccc(F)cc4)CC3)c2c1C	-3.62% (inactive)
CC1CCN(C(=O)c2ccc3c(=O)n4c(nc3c2)CCCCC4)CC1	-0.43% (inactive)
C/C(=N\Nc1nc2ccccc2[nH]1)c1cccs1	3.55% (inactive)
CC(C)c1nc2cc(C(=O)NC(C)c3cnn(C)c3)ccc2o1 (stereo unspecified)	-0.03% (inactive)
CCCCCCCCN1C(=O)[C@@H](CC(=O)NCCCC)C[C@@]2(C(=O)OC)C1=C[C@H](C(C)(C)C)O[C@@H]2C	1.52% (inactive)
Cc1[nH]nc2c1C(c1ccc(Br)cc1)NC2=O (stereo unspecified)	-0.04% (inactive)
